Laboratory results as given in PubChem BioAssay (NCATS).
Records with an inconclusive call do not appear. Calls of active or inactive are those of the source. Calls follow the shape of the dose curve; as a rule, active = well fitted activation curve with a large enough effect; inconclusive = small, poorly fitted or top-dose-only effect; inactive = no such curve, though single readings can be large or run the other way.

Biological target: Rap guanine nucleotide exchange factor 3 (Homo sapiens) (UniProt O95398)
Test: Confirmatory qHTS for agonist of cAMP-regulated guanine nucleotide exchange factor 3 (EPAC1) (AID 1645881);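 also: EPAC1 catalysed release of BODIPY-GDP from Rap1B seen as fluorescence loss; 100% = effect of cAMP agonist control; nearly all actives have a fitted effect of over 75% in size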
Conditions: EPAC1 Rap1B BODIPY-GDP exchange fluorescence; series mostly up to 154 µM

Sequence of Rap guanine nucleotide exchange factor 3 (Homo sapiens) (O95398 whole entry, looked up): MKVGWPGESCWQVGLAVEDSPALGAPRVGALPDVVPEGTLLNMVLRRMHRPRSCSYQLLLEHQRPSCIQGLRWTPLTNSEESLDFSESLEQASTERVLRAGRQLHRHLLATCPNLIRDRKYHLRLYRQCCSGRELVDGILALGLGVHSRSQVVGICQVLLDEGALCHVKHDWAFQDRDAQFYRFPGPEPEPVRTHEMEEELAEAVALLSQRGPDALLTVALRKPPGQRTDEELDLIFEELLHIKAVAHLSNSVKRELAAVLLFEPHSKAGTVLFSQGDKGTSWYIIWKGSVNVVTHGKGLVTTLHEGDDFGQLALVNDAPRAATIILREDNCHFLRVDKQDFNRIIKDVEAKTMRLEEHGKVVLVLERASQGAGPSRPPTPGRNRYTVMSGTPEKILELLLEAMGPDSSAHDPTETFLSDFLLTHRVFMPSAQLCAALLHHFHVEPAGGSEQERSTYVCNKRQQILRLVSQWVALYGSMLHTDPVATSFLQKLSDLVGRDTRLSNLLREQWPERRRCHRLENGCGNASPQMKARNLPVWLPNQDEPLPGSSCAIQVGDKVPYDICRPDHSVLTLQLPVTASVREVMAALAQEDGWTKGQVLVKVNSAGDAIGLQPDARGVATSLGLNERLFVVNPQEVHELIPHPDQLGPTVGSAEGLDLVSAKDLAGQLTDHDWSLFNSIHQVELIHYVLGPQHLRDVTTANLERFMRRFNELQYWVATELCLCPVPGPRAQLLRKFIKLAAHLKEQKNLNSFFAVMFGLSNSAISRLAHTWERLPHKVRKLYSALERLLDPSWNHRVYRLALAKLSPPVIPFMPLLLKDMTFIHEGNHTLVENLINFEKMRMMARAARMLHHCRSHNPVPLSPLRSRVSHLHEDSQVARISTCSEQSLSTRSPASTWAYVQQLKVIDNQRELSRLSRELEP

Potency, inactive:
O=C1C=C(NS(=O)(=O)c2ccccc2)C(=O)c2ccccc21
Cc1ccccc1C(=O)Nc1cccc(C(=O)N/N=C/c2cc(Cl)cc([N+](=O)[O-])c2O)c1
Nc1ccc2ccc(O)cc2c1
Cc1ccc(Nc2c(-c3ccccn3)nc3cccc(C)n23)cc1
CC(=O)Nc1ccc(N(C(=O)Cn2nnc3ccccc32)C(C(=O)NC2CCCC2)c2ccc(O)c(O)c2)cc1 (stereo not given)
CCOC(=O)c1cnc2ccc(C(=O)OC)cc2c1Nc1ccccc1CC
COCCCNC(=O)C[C@@H]1C[C@@]2(C(=O)OC)CCCCC=C2N(Cc2cccc3ccccc23)C1=O
Cc1c(N=Cc2cc(Br)cc(Br)c2O)cccc1C(=O)O
CCOC(=O)c1c(NC(=O)CSc2nnnn2-c2ccccc2OCC)sc2c1CC(C)(C)NC2(C)C
CN(C)S(=O)(=O)c1cccc(COC(=O)Cc2c(F)cccc2Cl)c1
O=C(Nc1cccc(S(=O)(=O)NC2=NCCCCC2)c1)c1cc(-c2ccc(Cl)cc2)nc2ccccc12
Cc1cccc(Nc2nnc(-c3ccc(N4CCOCC4)c([N+](=O)[O-])c3)c3ccccc23)c1
Cc1nnc(SCC(=O)NCc2ccccc2F)c2nn(-c3ccc(Cl)cc3)c(C)c12
COn1c2c(c3c4nonc4ccc31)CCCC2
CC(C)(C)C1CCc2c(sc3nc(SCC(=O)O)nc(N)c23)C1 (stereo not given)
CC(C)C1COC(c2cccn2Cc2ccccc2Cl)=N1 (stereo not given)
Cc1cccc(-c2nc3c(cnn3-c3ccccc3)c(=O)n2-c2cccc(Cl)c2)c1
COc1ccc(-n2c(NC(=O)c3ccco3)c(C#N)c3nc4ccccc4nc32)cc1
O=S(=O)(c1ccc2c(c1)C(O)c1ccccc1CC2)C(F)(F)F (stereo not given)
CCOc1ccccc1Oc1ncnc2c1oc1ccccc12
CN(CC(=O)Nc1cccc(F)c1)C(=O)c1cccc(S(=O)(=O)N2CC3(C)CC2CC(C)(C)C3)c1 (stereo not given)
C=CCOC(=O)C1=C(C)NC(C)=C(C(=O)OCC=C)C1c1ccco1
O=C(CSc1nc(-c2ccccc2)nc2c1Cc1ccccc1O2)Nc1ccc(C(=O)O)cc1
O=C(Nc1cccnc1)c1c(O)c2cccc3c2n(c1=O)CC3
CC1=NN(c2ccccc2)C(=O)C1=Cc1ccccc1
Cc1ccc(C(C[N+](=O)[O-])c2c(-c3ccccc3O)[nH][nH]c2=O)cc1 (stereo not given)
CCCC1=C/C(=C/c2ccc(-c3ccccc3OC)o2)C(=O)O1
Cn1c(SCC(=O)c2cc(Cl)c(Cl)s2)nnc1-c1ccco1
CC1=NN(c2ccc(C)c(C)c2)C(=O)C1C(c1cccc(O)c1)C1C(=O)N(c2ccc(C)c(C)c2)N=C1C (stereo not given)
O=C(Nc1sc2c(c1C(=O)O)CCCC2)c1ccc(Cl)cc1
COc1ccccc1-c1nnc(SCC(=O)c2ccc(C3CCCCC3)cc2)n1Cc1ccco1
Cc1noc(C)c1COc1ccccc1C(=O)NC(C)c1ccc(Cl)cc1 (stereo not given)
O=C(Nc1ccccc1)C1=C(O)CC(c2ccc(Cl)cc2)N2CCN=C12 (stereo not given)
Cc1cccn2c(=O)c3cc(C#N)c(=NC(=O)c4ccccc4)n(Cc4ccco4)c3nc12
COc1cc(/C=C2\SC(=O)N(c3cccc(Cl)c3)C2=O)cc([N+](=O)[O-])c1O
CCc1nc2c(OCC3CCCCC3)cccn2c1N(C)C(=O)c1ccc(C)cc1
COc1ccc(C2C=C(c3ccc(Br)cc3)Nc3nnnn32)c(OC)c1 (stereo not given)
COc1cccc(/C=C2\SC(=S)NC2=O)c1OS(=O)(=O)c1ccc(NC(C)=O)cc1
COCCCn1c(=O)/c(=C\c2ccccc2OC(C)C)s/c1=C(/C#N)C(=O)Nc1ccc(C(=O)O)cc1
CC(C)c1ccc(/C=C/C(=O)Nc2ccc(CN3CCOCC3)cc2)cc1

Biological target: Rap guanine nucleotide exchange factor 4 (Homo sapiens) (UniProt Q8WZA2)
Test: Confirmatory qHTS for agonist of cAMP-regulated guanine nucleotide exchange factor 4 (EPAC2) (AID 1645884);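 also: nucleotide exchange releases bodipy-GDP from Rap1 and this lowers its fluorescence; % is scaled to controls: 0 for no effect and ±100 for the full control effect; nearly all actives have a fitted effect of over 65% in size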
Conditions: EPAC2 GEF activity, Rap1B-BODIPY-GDP fluorescence; series mostly up to 154 µM

Sequence of Rap guanine nucleotide exchange factor 4 (Homo sapiens) (Q8WZA2 whole entry, looked up): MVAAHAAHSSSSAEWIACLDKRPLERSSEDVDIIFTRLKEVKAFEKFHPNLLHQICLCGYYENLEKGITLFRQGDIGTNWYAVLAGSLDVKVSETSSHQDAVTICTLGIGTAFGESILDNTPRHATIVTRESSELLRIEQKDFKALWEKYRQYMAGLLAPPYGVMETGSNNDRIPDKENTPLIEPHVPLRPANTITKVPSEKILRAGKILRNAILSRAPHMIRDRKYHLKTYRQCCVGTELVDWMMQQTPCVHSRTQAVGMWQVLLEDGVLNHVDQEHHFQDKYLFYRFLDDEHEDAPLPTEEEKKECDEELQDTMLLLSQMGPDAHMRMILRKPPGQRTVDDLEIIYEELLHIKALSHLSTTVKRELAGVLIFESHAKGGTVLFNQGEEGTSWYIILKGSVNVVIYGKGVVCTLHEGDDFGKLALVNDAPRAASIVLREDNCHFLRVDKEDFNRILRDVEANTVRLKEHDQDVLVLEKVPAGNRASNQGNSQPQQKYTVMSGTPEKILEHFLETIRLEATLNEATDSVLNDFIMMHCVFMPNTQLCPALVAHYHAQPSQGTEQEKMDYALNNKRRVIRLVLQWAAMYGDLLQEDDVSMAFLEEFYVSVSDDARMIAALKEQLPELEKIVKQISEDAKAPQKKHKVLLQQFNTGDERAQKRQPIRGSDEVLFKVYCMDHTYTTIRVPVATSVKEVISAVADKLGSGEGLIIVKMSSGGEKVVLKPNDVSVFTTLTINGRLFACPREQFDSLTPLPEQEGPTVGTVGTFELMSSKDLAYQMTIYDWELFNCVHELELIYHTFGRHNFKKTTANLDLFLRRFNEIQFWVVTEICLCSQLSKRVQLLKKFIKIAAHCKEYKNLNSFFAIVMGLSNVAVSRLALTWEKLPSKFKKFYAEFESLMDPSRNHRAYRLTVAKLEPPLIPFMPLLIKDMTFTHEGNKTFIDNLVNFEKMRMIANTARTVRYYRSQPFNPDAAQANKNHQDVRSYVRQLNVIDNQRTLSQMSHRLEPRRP

Potency, inactive:
O=C1C=C(NS(=O)(=O)c2ccccc2)C(=O)c2ccccc21
Cc1ccccc1C(=O)Nc1cccc(C(=O)N/N=C/c2cc(Cl)cc([N+](=O)[O-])c2O)c1
Cc1ccc(Nc2c(-c3ccccn3)nc3cccc(C)n23)cc1
CC(=O)Nc1ccc(N(C(=O)Cn2nnc3ccccc32)C(C(=O)NC2CCCC2)c2ccc(O)c(O)c2)cc1 (stereo not given)
CCOC(=O)c1cnc2ccc(C(=O)OC)cc2c1Nc1ccccc1CC
CN(C)S(=O)(=O)c1cccc(COC(=O)Cc2c(F)cccc2Cl)c1
O=C(Nc1cccc(S(=O)(=O)NC2=NCCCCC2)c1)c1cc(-c2ccc(Cl)cc2)nc2ccccc12
Cc1cccc(Nc2nnc(-c3ccc(N4CCOCC4)c([N+](=O)[O-])c3)c3ccccc23)c1
Cc1nnc(SCC(=O)NCc2ccccc2F)c2nn(-c3ccc(Cl)cc3)c(C)c12
COn1c2c(c3c4nonc4ccc31)CCCC2
Cc1cccc(-c2nc3c(cnn3-c3ccccc3)c(=O)n2-c2cccc(Cl)c2)c1
COc1ccc(-n2c(NC(=O)c3ccco3)c(C#N)c3nc4ccccc4nc32)cc1
O=S(=O)(c1ccc2c(c1)C(O)c1ccccc1CC2)C(F)(F)F (stereo not given)
CCOc1ccccc1Oc1ncnc2c1oc1ccccc12
O=C(CSc1nc(-c2ccccc2)nc2c1Cc1ccccc1O2)Nc1ccc(C(=O)O)cc1
Cn1c(SCC(=O)c2cc(Cl)c(Cl)s2)nnc1-c1ccco1
COc1ccccc1-c1nnc(SCC(=O)c2ccc(C3CCCCC3)cc2)n1Cc1ccco1
Cc1noc(C)c1COc1ccccc1C(=O)NC(C)c1ccc(Cl)cc1 (stereo not given)
O=C(Nc1ccccc1)C1=C(O)CC(c2ccc(Cl)cc2)N2CCN=C12 (stereo not given)
COc1cc(/C=C2\SC(=O)N(c3cccc(Cl)c3)C2=O)cc([N+](=O)[O-])c1O
CCc1nc2c(OCC3CCCCC3)cccn2c1N(C)C(=O)c1ccc(C)cc1
COc1ccc(C2C=C(c3ccc(Br)cc3)Nc3nnnn32)c(OC)c1 (stereo not given)
CC(C)c1ccc(/C=C/C(=O)Nc2ccc(CN3CCOCC3)cc2)cc1

activation, inactive:
Nc1ccc2ccc(O)cc2c1 14.1% [at 17.1 µM, percent relative to cAMP agonist control]
COCCCNC(=O)C[C@@H]1C[C@@]2(C(=O)OC)CCCCC=C2N(Cc2cccc3ccccc23)C1=O 3.32% [at 17.1 µM, percent relative to cAMP agonist control]
Cc1c(N=Cc2cc(Br)cc(Br)c2O)cccc1C(=O)O -1.44% [at 17.1 µM, percent relative to cAMP agonist control]
CCOC(=O)c1c(NC(=O)CSc2nnnn2-c2ccccc2OCC)sc2c1CC(C)(C)NC2(C)C 5.6% [at 17.1 µM, percent relative to cAMP agonist control]
CC(C)(C)C1CCc2c(sc3nc(SCC(=O)O)nc(N)c23)C1 (stereo not given) 8.5% [at 17.1 µM, percent relative to cAMP agonist control]
CC(C)C1COC(c2cccn2Cc2ccccc2Cl)=N1 (stereo not given) 14.2% [at 17.1 µM, percent relative to cAMP agonist control]
CN(CC(=O)Nc1cccc(F)c1)C(=O)c1cccc(S(=O)(=O)N2CC3(C)CC2CC(C)(C)C3)c1 (stereo not given) 8% [at 17.1 µM, percent relative to cAMP agonist control]
C=CCOC(=O)C1=C(C)NC(C)=C(C(=O)OCC=C)C1c1ccco1 7.19% [at 17.1 µM, percent relative to cAMP agonist control]
O=C(Nc1cccnc1)c1c(O)c2cccc3c2n(c1=O)CC3 9.2% [at 17.1 µM, percent relative to cAMP agonist control]
CC1=NN(c2ccccc2)C(=O)C1=Cc1ccccc1 -2.46% [at 17.1 µM, percent relative to cAMP agonist control]
Cc1ccc(C(C[N+](=O)[O-])c2c(-c3ccccc3O)[nH][nH]c2=O)cc1 (stereo not given) 3.05% [at 17.1 µM, percent relative to cAMP agonist control]
CCCC1=C/C(=C/c2ccc(-c3ccccc3OC)o2)C(=O)O1 1.16% [at 17.1 µM, percent relative to cAMP agonist control]
CC1=NN(c2ccc(C)c(C)c2)C(=O)C1C(c1cccc(O)c1)C1C(=O)N(c2ccc(C)c(C)c2)N=C1C (stereo not given) 7.48% [at 17.1 µM, percent relative to cAMP agonist control]
O=C(Nc1sc2c(c1C(=O)O)CCCC2)c1ccc(Cl)cc1 1.39% [at 17.1 µM, percent relative to cAMP agonist control]
Cc1cccn2c(=O)c3cc(C#N)c(=NC(=O)c4ccccc4)n(Cc4ccco4)c3nc12 11% [at 17.1 µM, percent relative to cAMP agonist control]
COc1cccc(/C=C2\SC(=S)NC2=O)c1OS(=O)(=O)c1ccc(NC(C)=O)cc1 5.66% [at 17.1 µM, percent relative to cAMP agonist control]
COCCCn1c(=O)/c(=C\c2ccccc2OC(C)C)s/c1=C(/C#N)C(=O)Nc1ccc(C(=O)O)cc1 8.99% [at 17.1 µM, percent relative to cAMP agonist control]
